These results are taken from PubChem BioAssay.

The nature of the experiment: probe aNOTCH2 binding on compound microarray – biochemical, small-molecule microarray, 635/667 nm fluorescence, primary screen (AID 1121).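 Further: score merges feature fluorescence read at 667 nm with its signal to noise.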 The following applies: higher = more signal.
`Cc1ccccc1C(O)C1C=CC2C(=O)N(C)C(=O)C2N1N(c1ccccc1)c1ccccc1` (stereo not given) returned a composite z-score of 0.473.
Next, `COc1ccc([Si](C)(C)[C@@H]2[C@@H](CC(=O)N(CCO)Cc3ccccc3)O[C@]3(C(=O)N(Cc4cccc(N5C(=O)c6cccc7cccc5c67)c4)c4ccccc43)[C@H]2C)cc1`: -0.203.
For `C=C[C@@H](COC(C)=O)N(C(=O)OC(C)(C)C)S(=O)(=O)c1ccc(Br)cc1` the value was -0.0401; for `C=C(COC)/C(=C/C[C@H](OC(C)=O)c1ccc(OCCO)cc1)c1cc(C(=O)OC)ccc1OC`, -0.107.
`Cc1ccc(S[C@]2(C(=O)NCC(F)(F)F)CC(=O)N(Cc3ccccc3C(F)(F)F)[C@@H]2c2ccc(CO)cc2I)cc1` showed a composite z-score of -0.14.
In turn, `COC(=O)[C@@]1(Cc2ccc(F)cc2)[C@H]2c3cc(C(=O)N4CCCC4)n(CCc4ccc(O)c(O)c4)c3C[C@H]2CN1C(=O)c1ccccc1` gave a composite z-score of 0.89.
`COCCOC(=O)N1C(=O)[C@@]2(c3cc(C#CCC(C(=O)OC)C(=O)OC)ccc31)[C@H](C(=O)N1CCc3cc(OC)c(OC)cc3C1)[C@H]1C(=O)O[C@H](c3ccccc3)[C@H](c3ccccc3)N1[C@@H]2c1ccc(OCCO)cc1` gave a composite z-score of -0.0357.
`COc1ccc(CCN2C(=O)[C@@]3(Cc4ccccc42)c2ccccc2C(=O)N(Cc2ccccc2OC)[C@H]3c2ccc(CO)cc2)cc1` registered a composite z-score of -0.0785.
`CN(C)CCCNC(=O)[C@@]1(c2ccc([N+](=O)[O-])cc2)CC(=O)N(CC23CC4CC(CC(C4)C2)C3)[C@@H]1c1ccc(CO)cc1I` registered a composite z-score of -0.0877.
Next, `CCCC[C@@H]1C[C@H]1[C@@H](NC(=O)c1cccs1)c1ccc(C(F)(F)F)cc1`: -0.0859.
